Bioassay records deposited in PubChem BioAssay by several laboratories.
Compounds with a hit are over-represented: about 3.7% of the library has one in this group of screens.
TIM10 inh = TIM10 yeast growth inhibition; S. cerevisiae TIM10 strain growth, BacTiter-Glo luminescence, 24 h; inhibition, % at 10 µM; actives 1.4% (n = 330,000);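 active means inhibition of 40% or more at the single tested concentration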;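 further: wild-type TIM10 isogenic control strain grown at permissive 25 °C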
tim10-1 inh = growth inhibitors of tim10-1 mutant yeast. S. cerevisiae tim10-1 ts strain growth, BacTiter-Glo, 24 h. inhibition, % at 20 µM. actives 2.2% (n = 330,000). AID 463190;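 active means inhibition of at least 40%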;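 further: mutant grown at 25 °C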
PfHsp90 set2 = growth inhibition of yeast expressing Plasmodium Hsp90; inhibition, % at 9.4 µM; S. cerevisiae expressing PfHsp90, BacTiter-Glo ATP, 48 h; yeast lacking PDR1 and PDR3 efflux regulators; actives 0.32% (n = 310,000);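 active means every replicate shows inhibition above about 80%, whatever the replicate mean, limit read from the data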
tim23-1 inh = inhibits growth of tim23-1 mutant yeast; actives 1.3% (n = 330,000); inhibition, % at 20 µM; S. cerevisiae tim23-1 growth, BacTiter-Glo luminescence, 24 h; AID 463212;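 active means growth inhibition of the mutant yeast at or above 50%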;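 further: temperature-sensitive mutant grown at 25 °C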
V-ATPase pHluor = alters yeast V-ATPase proton transport | response, % at 10 µM | S. cerevisiae, pHLuorin cytosolic pH fluorescence | actives 0.37% (n = 350,000); in the data active means response mostly above about 7.3%, no sharp cut-off; inactive means mostly below about 5.4%; further: actives read high
tim10-1 conf = tim10-1 yeast growth inhibition, confirmed; shares compounds with tim10-1 inh; S. cerevisiae tim10-1 ts strain growth, BacTiter-Glo, 24 h; inhibition, % at 20 µM; actives 56% (n = 7,400); AID 463213;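 active means inhibition of yeast growth at or above a set limit in either of two repeat tests at 20 µM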;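 further: tim10-1 mutant grown at permissive 25 °C to find synthetic lethal compounds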
Hits are given with their value; i = inactive; nt = not tested or not shown.

SMILES	TIM10 inh	tim10-1 inh	PfHsp90 set2	tim23-1 inh	V-ATPase pHluor	tim10-1 conf
Cc1cc(N2CCN(c3cccc(C(F)(F)F)c3)CC2)n2nc(C)nc2n1	i	i	i	i	i	nt
CCOc1cccc(/C=N/NC(=O)c2ccc3c(c2)OCCO3)c1O	i	48	i	i	i	i
COc1ccc(OC)c(-c2csc(NC(=O)Cc3cc(OC)c(OC)c(OC)c3)n2)c1	i	i	i	i	i	nt
CC(/C=C/c1cccc([N+](=O)[O-])c1)=N/NC(=O)c1cccnc1	i	40	i	i	i	i
Cc1c(/C=C/C(=O)c2ccc(O)cc2)cnn1C	i	i	i	i	i	nt
O=c1[nH]cnc2sc3c(c12)CCC3	i	i	i	i	i	nt
COc1cc2c3c(c1)/C(=C1/SC(NC(C)=O)=NC1=O)C(=O)N3C(C)(C)C=C2C	i	62.5	i	i	i	56.2
O=C(O)c1ccccc1S(=O)(=O)CC(=O)N1CCCCC1	i	i	i	i	i	nt
COCCNC(=O)Cn1nc(-c2ccc(Cl)cc2)c2ccccc2c1=O	i	i	i	i	i	nt
O=C(OCC(=O)N1CCN(S(=O)(=O)c2ccccc2)CC1)C1CCC1	i	i	nt	i	i	nt
COc1ccc(Cl)cc1NC(=O)CSc1nnc(COc2ccccc2)n1C	i	46	i	i	i	i
O=[N+]([O-])c1ccc(N2CCCCCC2)c(S(=O)(=O)N2CCCCC2)c1	i	48	i	i	i	i
CCOC(=O)c1ccccc1OC(=O)CS(=O)c1ccccc1[N+](=O)[O-] (stereo unspecified)	i	i	i	i	i	nt
Cc1cccc(N2CCN(C(=O)C3CCN(S(=O)(=O)c4cccc5nsnc45)CC3)CC2C)c1 (stereo unspecified)	i	40	i	i	i	i
Cc1ccc(-c2n[nH]c(=S)n2Cc2ccccc2)cc1	i	i	i	i	i	nt
O=[N+]([O-])c1ccc(C2CC(c3ccccc3)=Nc3ccccc3S2)cc1 (stereo unspecified)	i	43	i	i	i	i
c1ccc(-c2nnc3ccc(N4CCC5(CC4)OCCO5)nn23)cc1	i	43.1	i	i	i	i
O=C(c1cc(-c2cccc(Cl)c2)nc2ccccc12)N1CCCC1	i	i	i	i	i	nt
CCOc1ccc(C(=O)COC(=O)c2nc3nccc(C)n3n2)cc1	i	i	nt	i	i	nt
Cc1cc(C(=O)N2CCN(C(c3ccccc3)c3ccccc3)CC2)no1	i	41	i	i	i	i
Oc1c(CN2CCCC(C(F)(F)F)C2)cc(Cl)c2ccccc12 (stereo unspecified)	i	42.0	i	i	i	i
CC1=CC(C)(C)Nc2ccc(OC(=O)c3cccnc3)cc21	i	40.4	i	i	i	i
COc1ccc(-c2cc(C(=O)Nc3ccccc3N3CCOCC3)c3ccccc3n2)cc1OC	i	42.0	i	i	i	i
CC1=NN(C(N)=S)C(=O)C1N=Nc1c(C)cc(C)cc1C (stereo unspecified)	i	45	i	i	i	i
COc1ccc2[nH]c(=O)c(CN(C3CCCCC3)C(c3nnnn3Cc3ccco3)C(C)C)cc2c1 (stereo unspecified)	i	41	i	i	i	i
SMILES	TIM10 inh	tim10-1 inh	PfHsp90 set2	tim23-1 inh	V-ATPase pHluor	tim10-1 conf
COc1ccc(O)c(C2=Nc3ccccc3N=C(c3ccccc3)C2)c1	i	i	i	i	i	nt
O=C(CNc1cccc2ccccc12)N/N=C/c1cccc(Oc2ccccc2)c1	i	42	i	i	i	i
O=C(CSc1nc2ccccc2nc1N1CCCCC1)Nc1ccc(F)cc1	i	i	i	i	i	nt
O=C(NC(=S)Nc1ccccc1N1CCCCC1)c1ccc(-c2cccc([N+](=O)[O-])c2)o1	i	41	i	i	i	i
COc1ccccc1/C(C)=N/NC(=S)NCc1ccccc1	i	46.6	i	i	i	i
CS(=O)(=O)Cc1cccc(C(=O)NN(c2ccccc2)c2ccccc2)c1	i	i	i	i	i	nt
CC1CCN(c2nc(Cl)nc(Nc3ccc([N+](=O)[O-])cc3)n2)CC1	i	46	98	i	i	i
O=C1c2ccccc2C(Nc2ccc3c(c2)OCCO3)N1Cc1ccccc1 (stereo unspecified)	i	i	i	i	i	i
Cc1nn(-c2ccc(N3CCOCC3)nn2)c(C)c1CCC(=O)Nc1ccc(F)cc1	i	i	i	i	i	nt
O=C(N/N=C/c1ccc(O)c2ncccc12)c1cccc(Br)c1	i	52	104	i	i	i
COc1ccc(C(=O)CN2C(=O)NC3(CCc4ccccc43)C2=O)cc1 (stereo unspecified)	i	i	i	i	i	nt
C#CCn1cc(Cl)cc(C(=O)Nc2ccccc2)c1=O	i	i	i	i	i	nt
CN(C(=S)NC1CCCCC1)C1(c2ccccc2Cl)CCCCC1=O (stereo unspecified)	i	46	i	i	i	35
O=C(NC1CC1)c1ccc(CS(=O)c2ccccc2)o1 (stereo unspecified)	i	i	nt	i	i	nt
CCOC(=O)[C@H]1[C@H]2COc3ccc(Br)cc3[C@@H]2N2C(=O)c3c(C)cc(C)cc3NC(=O)[C@@]12C	i	i	i	i	i	nt
COc1ccccc1-n1c2nc3ccccc3nc2c2c(=O)n(-c3cc(C)cc(C)c3)cnc21	i	i	i	i	i	nt
COc1ccc(Cl)cc1C(=O)Nc1ccc2c(c1)OCO2	i	45.8	nt	i	i	35.3
COc1ccc(NS(=O)(=O)c2cc(-c3cnc(C4CC4)o3)ccc2C)cc1	i	44	i	i	i	i
CCCCN(CC)CCCNC(=O)CN1C(=O)CSc2ccc(S(=O)(=O)N3CCOCC3)cc21	i	i	i	i	i	nt
COc1cccc(C(C(=O)NC2CCCC2)N(C(=O)CNC(=O)c2ccco2)c2cccnc2)c1 (stereo unspecified)	i	i	i	i	i	nt
COc1ccc(-c2nc(CS(=O)CC(=O)NCCCN3CCOCC3)c(C)o2)cc1OC (stereo unspecified)	i	i	i	i	i	nt
Cc1occc1C(=O)NNC(=O)c1ccc(S(=O)(=O)N(C)C)cc1	i	i	nt	i	i	nt
Cc1c(O)cc2n(c1=O)-c1ccc(Cl)cc1C2(C)C	i	i	i	i	i	nt
CCOC(=O)c1c(OCC)[nH]c2c1cc(O)c1ccccc12	i	43.3	i	i	i	41.0
Nc1nc(-c2ccccc2)c(-c2ccc([N+](=O)[O-])cc2)s1	i	46	i	i	i	i
Cc1sc(N)nc1-c1c(C)n(C)c2ccccc12	i	68	i	i	i	i
COc1ccc(C=CC(=O)c2ccc(OC)c(OC)c2)cc1O	nt	nt	nt	nt	i	nt
CN(Cc1c(F)cccc1Cl)C(=O)CCc1c[nH]c2ccccc12	i	i	i	i	i	nt
CCCN(CC(=O)Nc1ccccc1OC)C(=O)c1ccc2[nH]c3c(c2c1)CC(C)CC3 (stereo unspecified)	i	41	i	i	i	i
